# Experiments:
# Experiment in all cases: DAPPL (digital affinity profiling via proximity ligation, sequencing); 10 mM Tris-HCl pH 7.5, 50 mM NaCl, 1 mM DTT, 4% glycerol, room temperature, 30 min; GST-TFs on glutathione beads, 16-mer random dsDNA library, 0.1% formaldehyde crosslink after washing; high values mean tight binding
# Conditions in all cases: protein: recombinant; tags: N-terminal GST; dsDNA, one strand shown
# ELK1 = target: T1, ELK1 (Homo sapiens, UniProt P19419 1-428)
# T1 sequence: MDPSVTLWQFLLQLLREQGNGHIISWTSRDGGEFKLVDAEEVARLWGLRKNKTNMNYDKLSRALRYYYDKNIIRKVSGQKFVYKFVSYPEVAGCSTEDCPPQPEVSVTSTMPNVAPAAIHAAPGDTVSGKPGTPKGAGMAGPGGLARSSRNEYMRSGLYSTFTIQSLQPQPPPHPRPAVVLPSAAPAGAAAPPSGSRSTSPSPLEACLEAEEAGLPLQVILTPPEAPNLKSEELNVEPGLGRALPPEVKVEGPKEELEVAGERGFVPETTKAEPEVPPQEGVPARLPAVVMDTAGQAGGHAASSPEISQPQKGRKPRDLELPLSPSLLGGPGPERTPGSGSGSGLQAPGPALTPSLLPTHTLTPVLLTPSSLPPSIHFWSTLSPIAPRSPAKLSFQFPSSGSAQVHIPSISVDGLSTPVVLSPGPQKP
# In short: (§1)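 A tag-only sample was pooled with DNA-barcoded human transcription factors that had been expressed in yeast as GST fusions and captured on glutathione beads. The pools were incubated for 30 min at room temperature with 200 nmole of a random double-stranded 16-mer DNA library in Tris/NaCl/DTT/glycerol buffer, then washed, crosslinked with 0.1% formaldehyde, proximity-ligated (BsaI/T4 ligase, 1 h, 37 °C), PCR-amplified and sequenced on an Illumina NextSeq500. Binding signal is each hexamer's read frequency for a factor divided by its frequency for the tag-only sample.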
# GABPA = target: T2, GABPA (Homo sapiens, UniProt Q06546 1-454)
# T2 sequence: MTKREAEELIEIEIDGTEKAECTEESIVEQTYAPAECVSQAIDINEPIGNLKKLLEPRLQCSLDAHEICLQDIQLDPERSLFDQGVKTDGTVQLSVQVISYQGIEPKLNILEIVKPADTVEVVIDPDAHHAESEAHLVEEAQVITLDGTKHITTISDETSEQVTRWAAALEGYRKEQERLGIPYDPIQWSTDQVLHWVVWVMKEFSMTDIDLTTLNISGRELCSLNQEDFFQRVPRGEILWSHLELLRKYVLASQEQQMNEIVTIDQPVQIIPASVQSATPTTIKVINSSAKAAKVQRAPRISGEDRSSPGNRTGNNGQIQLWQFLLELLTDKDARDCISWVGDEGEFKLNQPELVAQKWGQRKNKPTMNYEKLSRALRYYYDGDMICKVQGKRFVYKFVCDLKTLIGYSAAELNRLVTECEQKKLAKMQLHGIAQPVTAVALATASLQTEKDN
# In short: as §1
# ELF1 = ELF1 (Homo sapiens, UniProt P32519 1-619)
# Chain of ELF1 (P32519 whole entry): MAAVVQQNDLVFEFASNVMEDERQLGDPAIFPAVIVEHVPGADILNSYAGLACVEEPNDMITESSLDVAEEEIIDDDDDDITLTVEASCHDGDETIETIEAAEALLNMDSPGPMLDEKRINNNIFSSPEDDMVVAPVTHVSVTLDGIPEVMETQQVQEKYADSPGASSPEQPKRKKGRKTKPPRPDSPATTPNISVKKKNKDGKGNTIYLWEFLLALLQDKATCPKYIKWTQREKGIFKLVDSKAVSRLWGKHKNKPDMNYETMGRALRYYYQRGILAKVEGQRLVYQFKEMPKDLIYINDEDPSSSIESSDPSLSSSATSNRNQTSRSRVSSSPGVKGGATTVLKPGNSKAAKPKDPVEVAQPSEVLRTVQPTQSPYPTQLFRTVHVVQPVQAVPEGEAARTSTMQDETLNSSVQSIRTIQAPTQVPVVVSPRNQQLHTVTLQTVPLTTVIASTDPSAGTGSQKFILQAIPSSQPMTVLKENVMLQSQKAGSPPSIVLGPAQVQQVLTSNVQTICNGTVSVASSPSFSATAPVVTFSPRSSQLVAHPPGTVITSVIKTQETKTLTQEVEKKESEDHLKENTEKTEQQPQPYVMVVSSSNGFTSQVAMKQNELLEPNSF
# In short: as §1
# EHF = target: T3, EHF (Homo sapiens, UniProt Q9NZC4 1-300)
# T3 sequence: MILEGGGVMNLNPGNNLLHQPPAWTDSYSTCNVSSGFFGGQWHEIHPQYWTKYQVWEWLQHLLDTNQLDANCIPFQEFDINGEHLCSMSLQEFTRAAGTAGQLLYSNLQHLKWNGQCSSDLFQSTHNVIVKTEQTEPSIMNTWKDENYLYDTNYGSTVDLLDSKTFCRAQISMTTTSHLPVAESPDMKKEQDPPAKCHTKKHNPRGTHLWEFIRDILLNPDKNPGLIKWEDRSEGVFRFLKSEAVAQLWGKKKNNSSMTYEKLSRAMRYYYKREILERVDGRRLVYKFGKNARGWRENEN
# In short: as §1
# SPIB = SPIB (Homo sapiens, UniProt Q01892 1-262)
# Chain of SPIB (Q01892 whole entry): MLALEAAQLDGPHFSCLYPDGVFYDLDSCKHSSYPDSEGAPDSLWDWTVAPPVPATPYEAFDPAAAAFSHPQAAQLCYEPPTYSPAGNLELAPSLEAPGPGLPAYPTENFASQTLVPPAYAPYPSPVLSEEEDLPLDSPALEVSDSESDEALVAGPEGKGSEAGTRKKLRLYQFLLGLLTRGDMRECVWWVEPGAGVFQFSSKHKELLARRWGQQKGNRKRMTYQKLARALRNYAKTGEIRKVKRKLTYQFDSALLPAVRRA
# In short: as §1
# ETV5 = ETV5 (Homo sapiens, UniProt P41161 1-510)
# Chain of ETV5 (P41161 whole entry): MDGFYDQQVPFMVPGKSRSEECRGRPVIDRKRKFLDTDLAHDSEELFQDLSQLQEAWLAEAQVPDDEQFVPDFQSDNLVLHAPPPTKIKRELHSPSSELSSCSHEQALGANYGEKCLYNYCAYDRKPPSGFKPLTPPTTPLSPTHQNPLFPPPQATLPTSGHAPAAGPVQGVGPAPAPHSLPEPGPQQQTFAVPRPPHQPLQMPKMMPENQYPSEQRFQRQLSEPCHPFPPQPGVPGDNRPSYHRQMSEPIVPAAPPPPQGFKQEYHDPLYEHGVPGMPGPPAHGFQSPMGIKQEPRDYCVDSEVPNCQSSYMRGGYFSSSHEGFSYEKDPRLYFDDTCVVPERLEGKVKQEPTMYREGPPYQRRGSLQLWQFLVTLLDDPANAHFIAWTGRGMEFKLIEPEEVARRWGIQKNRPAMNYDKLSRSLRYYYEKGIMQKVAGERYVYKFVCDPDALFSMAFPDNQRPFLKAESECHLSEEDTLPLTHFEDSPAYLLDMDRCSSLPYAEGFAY
# In short: as §1
# ELF4 = ELF4 (Homo sapiens, UniProt Q99607 1-663)
# Chain of ELF4 (Q99607 whole entry): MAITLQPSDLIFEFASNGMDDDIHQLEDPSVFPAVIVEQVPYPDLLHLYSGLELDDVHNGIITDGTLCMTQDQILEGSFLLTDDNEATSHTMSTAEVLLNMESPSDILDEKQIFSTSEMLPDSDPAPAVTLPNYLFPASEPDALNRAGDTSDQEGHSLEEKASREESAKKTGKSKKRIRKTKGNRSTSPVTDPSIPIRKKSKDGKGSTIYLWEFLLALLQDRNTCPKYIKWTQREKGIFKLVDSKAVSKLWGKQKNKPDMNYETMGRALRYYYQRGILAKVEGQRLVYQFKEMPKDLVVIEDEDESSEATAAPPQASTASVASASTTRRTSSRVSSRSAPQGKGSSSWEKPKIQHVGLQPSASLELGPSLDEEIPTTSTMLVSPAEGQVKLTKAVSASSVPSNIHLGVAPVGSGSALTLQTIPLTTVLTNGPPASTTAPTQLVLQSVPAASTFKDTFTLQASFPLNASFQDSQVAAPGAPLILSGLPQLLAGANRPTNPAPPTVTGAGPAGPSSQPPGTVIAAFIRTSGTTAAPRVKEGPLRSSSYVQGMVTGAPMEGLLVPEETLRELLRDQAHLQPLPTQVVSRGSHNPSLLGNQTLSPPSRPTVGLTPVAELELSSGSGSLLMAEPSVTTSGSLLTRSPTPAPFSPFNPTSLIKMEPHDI
# In short: as §1
# ELK4 = target: T4, ELK4 (Homo sapiens, UniProt P28324-2 1-405)
# T4 sequence: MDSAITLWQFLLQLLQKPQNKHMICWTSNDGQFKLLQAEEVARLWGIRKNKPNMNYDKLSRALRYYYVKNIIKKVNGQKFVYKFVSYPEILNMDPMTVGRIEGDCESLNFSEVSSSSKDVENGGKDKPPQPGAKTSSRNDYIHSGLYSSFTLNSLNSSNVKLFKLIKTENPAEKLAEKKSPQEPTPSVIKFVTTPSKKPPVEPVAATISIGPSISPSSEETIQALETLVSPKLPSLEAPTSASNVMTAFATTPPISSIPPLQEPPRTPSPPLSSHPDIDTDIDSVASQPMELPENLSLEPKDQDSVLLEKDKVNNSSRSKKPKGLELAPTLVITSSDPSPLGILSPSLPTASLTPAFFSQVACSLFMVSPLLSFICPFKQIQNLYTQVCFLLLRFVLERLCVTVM
# In short: as §1
# ELF3 = target: T5, ELF3 (Homo sapiens, UniProt P78545 1-371)
# T5 sequence: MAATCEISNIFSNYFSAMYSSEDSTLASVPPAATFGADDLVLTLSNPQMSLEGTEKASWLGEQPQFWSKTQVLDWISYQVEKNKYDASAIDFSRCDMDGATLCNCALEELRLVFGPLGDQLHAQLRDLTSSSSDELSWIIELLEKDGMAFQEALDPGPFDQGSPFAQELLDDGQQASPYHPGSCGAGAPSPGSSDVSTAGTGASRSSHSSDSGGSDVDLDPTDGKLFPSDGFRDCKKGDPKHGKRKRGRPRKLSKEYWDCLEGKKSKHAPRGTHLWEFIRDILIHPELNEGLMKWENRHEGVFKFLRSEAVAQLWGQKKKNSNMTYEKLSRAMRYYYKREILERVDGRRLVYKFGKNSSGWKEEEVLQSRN
# In short: as §1
# ETV1 = ETV1 (Homo sapiens, UniProt P50549 1-477)
# Chain of ETV1 (P50549 whole entry): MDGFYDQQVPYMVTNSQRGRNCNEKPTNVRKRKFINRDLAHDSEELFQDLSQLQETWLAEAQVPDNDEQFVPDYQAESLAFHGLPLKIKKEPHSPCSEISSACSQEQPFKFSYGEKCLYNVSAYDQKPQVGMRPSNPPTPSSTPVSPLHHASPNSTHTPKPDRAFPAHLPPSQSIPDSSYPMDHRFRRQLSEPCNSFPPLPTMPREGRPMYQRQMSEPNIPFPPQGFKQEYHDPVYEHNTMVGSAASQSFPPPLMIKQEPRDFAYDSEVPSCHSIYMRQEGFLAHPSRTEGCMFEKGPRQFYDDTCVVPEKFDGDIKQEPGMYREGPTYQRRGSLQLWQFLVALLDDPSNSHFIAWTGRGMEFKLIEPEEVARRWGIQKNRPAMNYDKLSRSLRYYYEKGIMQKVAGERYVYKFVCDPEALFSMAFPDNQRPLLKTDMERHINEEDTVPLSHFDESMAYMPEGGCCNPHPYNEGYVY
# In short: as §1
# ERF = target: T6, ERF (Homo sapiens, UniProt P50548 1-548)
# T6 sequence: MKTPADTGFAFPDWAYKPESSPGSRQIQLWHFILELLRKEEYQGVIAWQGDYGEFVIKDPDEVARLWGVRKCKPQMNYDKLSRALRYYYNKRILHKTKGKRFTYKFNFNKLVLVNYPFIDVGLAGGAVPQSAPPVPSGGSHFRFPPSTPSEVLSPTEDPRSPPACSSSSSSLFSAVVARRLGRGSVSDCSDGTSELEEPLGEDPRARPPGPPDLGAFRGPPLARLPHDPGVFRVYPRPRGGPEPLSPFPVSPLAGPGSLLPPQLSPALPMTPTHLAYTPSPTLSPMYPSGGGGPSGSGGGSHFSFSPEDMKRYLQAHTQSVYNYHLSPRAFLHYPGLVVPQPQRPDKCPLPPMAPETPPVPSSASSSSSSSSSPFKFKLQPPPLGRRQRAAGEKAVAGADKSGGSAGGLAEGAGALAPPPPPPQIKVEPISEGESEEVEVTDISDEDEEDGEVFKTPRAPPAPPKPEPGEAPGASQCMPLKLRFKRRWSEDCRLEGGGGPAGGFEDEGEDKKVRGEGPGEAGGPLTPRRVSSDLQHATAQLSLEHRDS
# In short: as §1
# ETV3L = target: T7, ETV3L (Homo sapiens, UniProt Q6ZN32 1-361)
# T7 sequence: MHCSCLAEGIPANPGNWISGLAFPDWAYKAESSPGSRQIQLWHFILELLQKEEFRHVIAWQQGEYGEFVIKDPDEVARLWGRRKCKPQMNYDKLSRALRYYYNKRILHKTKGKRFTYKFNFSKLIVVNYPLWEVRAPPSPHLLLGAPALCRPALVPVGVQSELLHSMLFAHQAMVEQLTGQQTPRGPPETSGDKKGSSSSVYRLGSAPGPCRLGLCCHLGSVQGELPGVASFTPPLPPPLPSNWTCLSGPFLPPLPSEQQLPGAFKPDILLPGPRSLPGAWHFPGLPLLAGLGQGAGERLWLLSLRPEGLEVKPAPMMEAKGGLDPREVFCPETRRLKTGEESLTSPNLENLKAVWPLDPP
# In short: as §1
# ETS2 = target: T8, ETS2 (Homo sapiens, UniProt P15036 1-469)
# T8 sequence: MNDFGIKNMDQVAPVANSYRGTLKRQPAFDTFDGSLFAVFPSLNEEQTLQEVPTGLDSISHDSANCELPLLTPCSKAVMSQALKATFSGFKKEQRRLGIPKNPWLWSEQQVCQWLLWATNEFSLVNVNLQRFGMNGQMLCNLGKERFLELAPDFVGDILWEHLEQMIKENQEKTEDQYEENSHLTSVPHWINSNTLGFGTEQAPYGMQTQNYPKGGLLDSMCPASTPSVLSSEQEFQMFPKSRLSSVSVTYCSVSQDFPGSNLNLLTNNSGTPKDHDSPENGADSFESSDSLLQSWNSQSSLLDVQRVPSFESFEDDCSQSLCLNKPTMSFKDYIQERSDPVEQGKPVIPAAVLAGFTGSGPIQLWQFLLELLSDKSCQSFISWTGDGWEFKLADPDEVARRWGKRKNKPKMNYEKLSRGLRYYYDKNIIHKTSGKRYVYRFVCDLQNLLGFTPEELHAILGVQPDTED
# In short: as §1
# SPDEF = target: T9, SPDEF (Homo sapiens, UniProt O95238 1-335)
# T9 sequence: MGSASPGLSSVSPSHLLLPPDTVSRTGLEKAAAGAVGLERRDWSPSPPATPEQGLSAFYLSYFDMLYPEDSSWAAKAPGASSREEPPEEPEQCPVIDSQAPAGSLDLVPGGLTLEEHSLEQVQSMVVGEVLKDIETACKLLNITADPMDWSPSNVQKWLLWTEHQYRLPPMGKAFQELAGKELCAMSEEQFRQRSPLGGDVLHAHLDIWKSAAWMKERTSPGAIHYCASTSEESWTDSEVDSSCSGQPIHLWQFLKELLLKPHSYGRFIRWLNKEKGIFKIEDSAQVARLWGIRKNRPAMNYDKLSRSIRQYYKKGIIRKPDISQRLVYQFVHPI
# In short: as §1
# ETV3 = target: T10, ETV3 (Homo sapiens, UniProt P41162-2 1-143)
# T10 sequence: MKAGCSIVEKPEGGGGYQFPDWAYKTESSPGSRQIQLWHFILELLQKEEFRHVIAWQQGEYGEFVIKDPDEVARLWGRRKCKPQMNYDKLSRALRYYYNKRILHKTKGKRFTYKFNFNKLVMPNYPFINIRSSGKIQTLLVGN
# In short: as §1
sequence,measurement,setting,value
TGCAAG,binding signal,ELK1,"1.11 fold enrichment (6-mer frequency, TF over GST control)"
same,binding signal,GABPA,"1.07 fold enrichment (6-mer frequency, TF over GST control)"
same,binding signal,ELF1,"1.01 fold enrichment (6-mer frequency, TF over GST control)"
same,binding signal,EHF,"1.02 fold enrichment (6-mer frequency, TF over GST control)"
same,binding signal,SPIB,"1.04 fold enrichment (6-mer frequency, TF over GST control)"
same,binding signal,ETV5,"1.07 fold enrichment (6-mer frequency, TF over GST control)"
same,binding signal,ELF4,"1.05 fold enrichment (6-mer frequency, TF over GST control)"
same,binding signal,ELK4,"1.07 fold enrichment (6-mer frequency, TF over GST control)"
same,binding signal,ELF3,"1.15 fold enrichment (6-mer frequency, TF over GST control)"
same,binding signal,ETV1,"1.03 fold enrichment (6-mer frequency, TF over GST control)"
same,binding signal,ERF,"1.01 fold enrichment (6-mer frequency, TF over GST control)"
same,binding signal,ETV3L,"1.11 fold enrichment (6-mer frequency, TF over GST control)"
same,binding signal,ETS2,"1.12 fold enrichment (6-mer frequency, TF over GST control)"
same,binding signal,SPDEF,"1.11 fold enrichment (6-mer frequency, TF over GST control)"
same,binding signal,ETV3,"1.07 fold enrichment (6-mer frequency, TF over GST control)"

# From PMC7862700, “An all-to-all approach to the identification of sequence-specific readers for epigenetic DNA modifications on cytosine”
